uPA generation = inhibitors of cell surface uPA generation. cell surface uPA generation assay, qHTS. Potency, µM (titrated, usually from 38.3 µM), for the others: top-dose activity change, negative = inhibition, most hits filed as inhibitors. AID 540303. 330,000 compounds, 0.31% hits; active means well fitted inhibition curve with a large enough effect; inconclusive means small, poorly fitted or top-dose-only effect; inactive means no such curve, though single readings can be large or run the other way; tested in mouse RAW 264.7 cells; further: potency means the concentration at half of the fitted maximal effect; on the % scale 0 is the no-effect control and ±100 the full control effect; nearly all actives have a fitted effect of over 55% in size
VP16 counter = counter-screen for ROR gamma inhibitors: Gal4-VP16 reporter; Drosophila S2 Gal4-VP16 UAS-luciferase, luminescence, 20 h; Potency, µM (titrated, usually from 53.6 µM), for the others: top-dose activity, negative = inhibition, usual class: inhibitors; 310,000 compounds, 3.5% hits;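 further: Gal4-VP16 expression switched on by copper sulfate through the metallothionein promoter; potency means the concentration at half of the fitted maximal effect; on the % scale 0 is the no-effect control and ±100 the full control effect; nearly all actives have a fitted effect of over 50% in size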
TRPV1 agonist = human TRPV1 agonism | Q8NER1 | TRPV1-expressing cells, Fluo-8 calcium influx, agonist mode | activation, % at 8.33 µM | 320,000 compounds, 0.19% hits | AID 540275; in the data active means activation above about 80%; inconclusive means between about 30% and that limit; further: 0% is about no effect
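Cells expressing TRPV1 were dye-loaded with Fluo-8 and read kinetically: 10 s baseline, 3 min after compound (agonist portion), then 2 min after EC20 capsaicin (allosteric enhancer portion). Calcium-bound dye fluorescence at 480/520 nm.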
TRPV1 PAM = human TRPV1 potentiation. 320,000 compounds, 0.02% hits. TRPV1-expressing cells, Fluo-8 calcium influx, capsaicin EC20 potentiation. potentiation, % at 8.33 µM; in the data active means potentiation above about 80%; inconclusive means between about 30% and that limit; further: 0% is about no effect
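Cells expressing TRPV1 were dye-loaded with Fluo-8 and read kinetically: 10 s baseline, 3 min after compound (agonist portion), then 2 min after EC20 capsaicin (allosteric enhancer portion). Calcium-bound dye fluorescence at 480/520 nm.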
RORg inh = ROR gamma (mouse) transcription inhibition. 310,000 compounds, 5.4% hits. AID 2551. P51450. Drosophila S2 Gal4-RORgamma UAS-luciferase reporter, 20 h. Potency, µM (doses to about 53.6 µM), for the others: at the top dose activity change, negative = inhibition, hits mostly inhibitors; further: potency means the concentration at half of the fitted maximal effect; on the % scale 0 is the no-effect control and ±100 the full control effect; nearly all actives have a fitted effect of over 60% in size
Target sequence (P51450 whole entry, looked up, the tested form may be a part): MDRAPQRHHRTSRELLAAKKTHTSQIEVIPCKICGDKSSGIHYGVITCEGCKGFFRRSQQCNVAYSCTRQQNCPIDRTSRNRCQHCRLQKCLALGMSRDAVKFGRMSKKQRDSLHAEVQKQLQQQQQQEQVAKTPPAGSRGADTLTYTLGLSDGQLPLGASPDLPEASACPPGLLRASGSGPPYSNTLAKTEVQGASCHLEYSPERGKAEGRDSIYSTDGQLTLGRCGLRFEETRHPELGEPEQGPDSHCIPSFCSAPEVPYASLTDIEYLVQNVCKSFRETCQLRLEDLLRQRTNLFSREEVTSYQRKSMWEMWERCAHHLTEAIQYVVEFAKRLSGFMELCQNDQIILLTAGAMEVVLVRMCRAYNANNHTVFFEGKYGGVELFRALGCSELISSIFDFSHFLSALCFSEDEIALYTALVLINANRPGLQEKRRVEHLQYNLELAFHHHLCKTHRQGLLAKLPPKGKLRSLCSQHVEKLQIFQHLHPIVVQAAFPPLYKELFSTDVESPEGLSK
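Using a luciferase readout, inhibitors were identified by reduced reporter activity in Drosophila cells coexpressing a copper-inducible Gal4–ROR gamma fusion and UAS-driven Photinus luciferase, incubated 20 hr after 700 uM copper sulfate.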
* hit, by the source's call; ? = inconclusive; / = no result shown. Sampled rows, rich in hits. Any-hit rate of the full collection: about 5.8%. Unless noted, the call rests on the fitted dose curve; in most records, active means well fitted curve in the direction sought with a large enough effect; inconclusive means small, poorly fitted or top-dose-only effect, or another doubt; inactive means no such curve, though single readings can be large; an effect the other way counts as inactive or inconclusive.

SMILES	uPA generation	VP16 counter	TRPV1 agonist	TRPV1 PAM	RORg inh
C=CCC[C@@H](Cc1ccc(F)cc1)C(=O)OC[C@@H](Cc1c[nH]c2ccccc12)NC(=O)[C@H](CC=C)CC(=O)N[C@H](CO)Cc1ccccc1	-14%	/	/	/	/
Cc1cc(C)n(C(=O)c2ccc(Cn3nc(C)c(Br)c3C)o2)n1	-2%	21%	5	24	-14%
O=C(NC(=S)N1CCc2ccccc21)c1ccccc1Cl	-5%	1µM*	0	21	0.45µM*
O=C(C[n+]1ccccc1)Nc1ccccc1Br	0%	2.8µM*	-5	6	1.3µM*
S=C(NCc1cccs1)Nc1cccc2ccccc12	-4%	?	?	-11	3.5µM*
COc1ccc(CN(C(=O)CNC(=O)c2ccco2)C(C(=O)NCC2CCCO2)c2ccccc2)cc1 (stereo unspecified)	-1%	-2%	-4	-2	19%
CCN(CC(=O)Nc1ccccc1C(F)(F)F)C(=O)c1ccc2[nH]c3c(c2c1)CC(C)CC3 (stereo unspecified)	22%	/	15	11	/
CCCCS(=O)(=O)/C=C\C1C2C=CC(C2)C1S(=O)(=O)CCCC (stereo unspecified)	0%	1%	8	-12	3%
COc1cc(CNCc2ccccn2)ccc1OCc1ccccc1Cl	-1%	?	?	5	14µM*
Cc1ccc(C)c(NC(=S)NCc2ccc3[nH]c4c(c3c2)CCCC4)c1	?	6.3µM*	2	11	2µM*
Cc1[nH]c2ccccc2c1/C=N/NC(=O)c1cccc(Br)c1	1%	11%	-9	0	-42%
CSC(SC)=C(C#N)C(=O)c1ccccc1	0%	11µM*	4	-4	-74%
CC1=NNC(=O)c2ccccc2O1	0%	?	2	-9	?
CC(NC(=O)CCCCCCN1C(=O)c2ccccc2C1=O)c1ccc2c(c1)CCCC2 (stereo unspecified)	-4%	10µM*	7	2	?
O=C(O)CC1c2ccccc2C=Cc2ccccc21	-1%	/	2	-26	/
COc1ccc(C(=O)NCCn2ccc3ccccc32)c(OC)c1	-11%	?	3	0	10µM*
CC1(C)NC(=O)N(CC(=O)Nc2ccc(-n3cnnn3)cc2)C1=O	4%	/	/	/	/
COC(=O)CNC(c1ccccc1)c1cc(Br)ccc1NC(=O)CCN1CCOCC1 (stereo unspecified)	?	14µM*	?	-22	?
CCCOc1ccc(CNC(=S)NCc2ccc(OC(C)C)cc2)cc1	5%	7.1µM*	24	3	7.1µM*
O=C(NN=C1CCCCCC1)c1ccc(Cl)s1	2%	13µM*	-6	17	?
COc1ccc(CNC(=O)CSc2cccc3cccnc23)cc1	-2%	-14%	1	5	21%
Cc1ccc(C(=O)Nc2cc(C)c(OCC(=O)N3CCOCC3)c(C)c2)cc1	-10%	10µM*	-2	5	14µM*
C/C(=N\NC(=O)c1ccccc1[N+](=O)[O-])c1c(O)cc(C)oc1=O	17%	6.3µM*	0	2	3.2µM*
CC(C)(Cc1ccccc1)/[N+]([O-])=C\c1ccc(C(F)(F)F)cc1	-11%	/	6	-18	/
CCc1ccc(NC(=S)N2CCC(NC(=O)c3ccccc3OC)CC2)cc1	-3%	-8%	19	-19	10µM*
SMILES	uPA generation	VP16 counter	TRPV1 agonist	TRPV1 PAM	RORg inh
CCCOc1ccc(C(=O)NC(=S)NCc2cccnc2)cc1	-4%	13µM*	6	-1	?
Cc1cccc(-c2n[nH]c(=S)n2-c2ccccc2)c1[N+](=O)[O-]	3%	?	-1	1	13µM*
CN1CCN(C(=S)c2cn(Cc3ccc(F)cc3)c3ccccc23)CC1	?	3%	12	-7	?
CCOCCCNC(=S)Nc1cc(C)cc(C)c1	-8%	10µM*	12	-10	6.3µM*
Cc1onc(-c2ccccc2Cl)c1C(=O)N1CCN(c2cccc(Cl)c2)CC1	2.2µM*	-1%	19	-9	1%
COC(=O)C(C)Sc1snnc1-c1ccccc1 (stereo unspecified)	10%	-22%	1	9	-39%
COc1cccc(-c2nc(CS(=O)(=O)CC(=O)NCCN3CCOCC3)c(C)o2)c1	-10%	-4%	-9	-7	-15%
N#Cc1nccnc1S(=O)(=O)c1cccs1	-7%	3.5µM*	2	6	3.2µM*
O=C(COC(=O)C1CC(=O)N(CCc2ccccc2)C1)c1ccc[nH]1 (stereo unspecified)	4%	/	-8	4	/
C=CCOc1c(CNc2cccc(C(=O)O)c2)cccc1OC	-4%	?	0	-6	10µM*
C/C(=N\NC(=S)NCc1ccccc1)c1ccccc1F	-5%	-9%	7	0	1.3µM*
COc1ccc(OC)c(/C=N/Nc2nncn2/N=C/c2cc(OC)ccc2OC)c1	10µM*	?	0	4	?
Cc1ccc(C(=O)NC(=S)Nc2ccc(N3CCOCC3)cc2)cc1C	-1%	?	-4	2	2µM*
CCOc1ccc(CC2S/C(=N/N=C/c3ccco3)NC2=O)cc1 (stereo unspecified)	-4%	-12%	3	-4	?
COc1cc(/C=N/NC(=S)N/N=C/c2cc(OC)c(OC)c(OC)c2)cc(OC)c1OC	-10%	4µM*	-8	7	?
Cc1c2ccccc2c(CSC(=N)N)c2ccccc12	/	?	/	/	11µM*
NS(=O)(=O)c1ccc(N=Nc2c(O)ccc3ccccc23)cc1	-3%	-12%	0	0	28%
COc1ccc2[nH]cc(CCNc3nc(-c4ccccc4CN(C)C)nc4ccccc34)c2c1	/	-9%	/	/	19%
CCOc1cc(/C=C(\C#N)C(=O)Nc2ccccc2[N+](=O)[O-])ccc1OCc1cccc2ccccc12	/	-9%	-1	9	-4%
O=C(c1ccccc1)c1coc2c1C(=O)c1ccccc1C2=O	7%	?	-2	-1	18µM*
N#Cc1c(N)n[nH]c1-c1cc2c([nH]1)CCCC2	-4%	-7%	0	6	?
COc1cccc(C(=O)Nc2ccc(NC(=O)C(C)(C)C)cn2)c1	-12%	8.9µM*	-19	-8	7.1µM*
C=CCn1c(CCC)nc2ccccc21	-2%	-7%	-2	-3	-2%
CCc1nnc(NC2=NCCC2)s1	6%	18µM*	-1	-8	-24%
Cc1cc(Br)cc2c1NC(=O)C2(O)CC(=O)c1ccco1 (stereo unspecified)	-1%	-10%	-1	7	12%
COc1cc([N+](=O)[O-])ccc1N/C=C/C(=O)c1cccs1	/	8.9µM*	6	-10	8.9µM*
